Source: PubChem (several laboratories)
The list is not random: actives were taken first. Their share in the collection is about 3.7%.
BoNT A protease: BoNT A light chain protease inhibition | inhibition, % at 10 µM | 0.17% of 360,000 active | multiplex microsphere protease substrate cleavage, flow cytometry; further: plate controls were buffer without enzyme for full effect and enzyme alone for no effect
MazF activator: increases E. coli MazEF RNase cleavage of RNA. AID 504720. FAM/BHQ RNA-DNA oligo cleavage fluorescence, 5 h. P0AE70. 0.32% of 350,000 active. activation, % at 20 µM; in the data active means activation above about 50%
Target sequence (P0AE70 whole entry, looked up): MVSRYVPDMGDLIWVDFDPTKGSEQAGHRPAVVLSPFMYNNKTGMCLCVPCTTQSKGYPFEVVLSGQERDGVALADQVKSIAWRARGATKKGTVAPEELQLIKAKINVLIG
Autofluor counter: compound fluorescence in toxin protease inhibitor counterscreen; compound autofluorescence counterscreen, microsphere flow cytometry; active compounds read high; fluorescence intensity (test concentration not listed); 3.1% of 360,000 active; in the data active means fluorescence intensity above about 16000; inconclusive means no clear call, values can overlap the other calls
BoNT F protease: inhibitors of Botulinum neurotoxin F light chain protease. Multiplex microsphere protease cleavage assay, flow cytometry. inhibition, % at 10 µM. 0.22% of 360,000 active. AID 588497; in the data active means inhibition above about 35%, passing the limit was not always enough; inconclusive means no clear call, values can overlap the other calls; further: plate controls were buffer without enzyme for full effect and enzyme alone for no effect
Anthrax LF inh2: blocks Bacillus anthracis lethal factor protease. P15917. AID 588501. inhibition, % at 10 µM. 0.12% of 360,000 active. multiplex microsphere protease cleavage assay, LF; further: plate controls were buffer without enzyme for full effect and enzyme alone for no effect
Numbers without * were called inactive; ? = inconclusive; . = no result shown. Unless noted, no stated cut-off is given here; in the data, active means inhibition above about 30%; inconclusive means no clear call, values can overlap the other calls; inactive means below that.

SMILES	BoNT A protease	MazF activator	Autofluor counter	BoNT F protease	Anthrax LF inh2
COc1ccccc1NC(=O)CN1CCN(CC(=O)Nc2ccc(F)cc2F)CC1	-1.9	-3.3	3027	-9.3	-3.0
CC(C)(C)NC(=O)c1ccc2nccnc2c1	-1.9	3.1	16956*	-1.8	-0.9
CC1=C(C(=O)N(C(C)C)C(C)C)CC(CC(=O)NCCCCc2ccccc2)C(=O)N1Cc1ccc(F)cc1 (stereo unspecified)	-0.5	.	5452	-0.1	0.5
O=C(O)/C(=C\c1ccco1)NC(=O)c1cccc2ccccc12	7.7	-0.6	20299*	9.9	-1.0
O=C1CN(C(=O)CN2CCN(S(=O)(=O)c3ccccc3)CC2)c2ccccc2N1	0.1	0.1	3525	-0.2	0.2
Cc1nc(SCC(=O)Nc2ccc3c(c2)OCCO3)c2oc3ccccc3c2n1	0.3	53.5*	20676*	0.2	0.9
O=C(N/N=C/c1ccccc1[N+](=O)[O-])c1ccc2nc[nH]c2c1	1.1	9.9	4316	48.9*	?
O=C1c2ccccc2N(Cc2ccc(Cl)cc2)C2=NCCN12	-0.1	145.7*	2695	-7.1	-0.8
CCN(CC)S(=O)(=O)c1ccc(Cl)c(C(=O)Nc2nnc(C)s2)c1	?	0.5	23810*	-7.6	-5.7
CCOc1ccc(NC(=O)c2cc3c(=O)n(C)c4ccccc4c3n2C)cc1	-12.3	-31.4	18920*	-86.8	-14.4
CCOC(=O)c1ccc(S(=O)(=O)N2CCN(CC(=O)NC(=O)NC(C)(C)C)CC2)cc1	?	-0.1	?	-9.6	-0.1
CC(C)OC(=O)c1cc(C(=O)c2cc(F)ccc2O)coc1=N	-0.3	1.4	16808*	-1.4	-2.3
CC1(C)Cc2nc3sc4c(=O)n(CC(=O)NCc5ccco5)cnc4c3cc2CO1	?	5.3	19965*	11.6	-3.5
COc1ccc(C2=NOC(C(=O)NCc3ccccc3)C2)cc1 (stereo unspecified)	0.9	-8.3	7990	-2.1	2.8
Cc1ccc(NC(=S)N2CCN(S(C)(=O)=O)CC2)cc1	-1.1	-1.0	4862	-1.9	-2.7
CCCS(=O)(=O)NC(=O)C1(C)CCCN(C(=O)c2c(F)ccc(C)c2F)C1 (stereo unspecified)	-0.2	.	3775	2.0	-0.9
COc1ccc(NC(=O)CSc2nc3ccccc3c3nc4ccccc4n23)cc1	-1.4	-50.1	2453	-16.7	-0.6
O=C(Nc1ccc(Br)cc1Cl)c1cnccn1	?	-2.3	17512*	-6.6	-2.6
